For 5 molecules, outcome and AC50 results are on record in PubChem BioAssay (EPA / NIEHS).

Assay [1] in a line: ATG_NFI_CIS: Attagene CIS-FACTORIAL HepG2 Assay for human Nuclear Factor I (NFI) (AID 2282989). The note with it: HepG2 cis-regulatory reporter, NFI response element transcription; actives raise or lower the signal. In short, it runs like this: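 HepG2 cells transiently transfected with cis-element-driven multiplexed reporter transcription units, dosed for 24 h. Reporter mRNA quantified by RT-PCR, fluorescent labelling, HpaI digestion and capillary electrophoresis; bidirectional fit versus DMSO baseline.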

The target of assay [2] is Myc proto-oncogene protein (Homo sapiens) (UniProt P01106). In words: ATG_Myc_CIS: Attagene CIS-FACTORIAL HepG2 Assay for human Myelocytomatosis (Myc) Proto-Oncogene Transcription Factor (AID 2282990). The note with it: HepG2, Attagene cis-reporter transcription factor activity; actives raise or lower the signal. In short, it runs like this:
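Read-out: fluorescent reporter mRNA fragments resolved by capillary electrophoresis after RT-PCR. Human HepG2 liver cells carried transfected cis-element reporter units and were dosed for 24 h. Gain or loss of signal fitted relative to DMSO baseline.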

The nature of assay [3]: ATG_NF_kB_CIS: Attagene CIS-FACTORIAL HepG2 Assay for human Nuclear Factor Kappa B (NF-kB) (AID 2282991). The note with it: HepG2 Attagene cis-factorial NF-kB reporter mRNA; actives raise or lower the signal. The gist of the method:
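DMSO served as negative control and baseline for bidirectional curve fitting. Transiently transfected HepG2 cells were dosed for 24 h, then reporter transcripts were measured by RT-PCR with capillary electrophoresis detection.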

A short description of assay [4]: ATG_Oct_MLP_CIS: Attagene CIS-FACTORIAL HepG2 Assay for human Octamer-Binding Transcription Factor (Oct) (AID 2282993). Particulars: HepG2 Attagene cis-factorial Oct reporter, mRNA; actives raise or lower the signal. The gist of the method: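 HepG2 cells transiently transfected with cis-promoter-driven multiplexed reporter transcription units, dosed for 24 h. Reporter mRNA quantified by RT-PCR, fluorescent labelling, HpaI digestion and capillary electrophoresis; bidirectional fits versus DMSO baseline.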

Assay [5] concerns the target Cellular tumor antigen p53 (Homo sapiens) (UniProt P04637). The assay can be described thus: ATG_p53_CIS: Attagene CIS-FACTORIAL HepG2 Assay for human p53 Transcription Factor (AID 2282994). The note with it: HepG2 p53 cis-element reporter, Attagene mRNA; actives raise or lower the signal. In short, it runs like this: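 Endogenous p53 activity read in transiently transfected HepG2 from a cis-element-driven reporter transcript after 24 h exposure. RNA reverse-transcribed, PCR-amplified, fluorescently labelled and sized by capillary electrophoresis; gain or loss fitted against DMSO baseline.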

The nature of assay [6]: BSK_3C_TissueFactor: BioMAP Diversity Plus: 3C Assay for Tissue Factor Biomarker Activity (AID 2282997). Particulars: BioMAP 3C HUVEC, tissue factor biomarker readout; actives raise or lower the signal. In short, it runs like this: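 Tissue Factor measured by ELISA, 24 h after treatment of primary HUVEC in the BioMAP 3C setting.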
Assay [7] in a line: BSK_3C_uPAR: BioMAP Diversity Plus: 3C Assay for Urokinase-type plasminogen activator receptor (uPAR) Biomarker Activity (AID 2282998). Particulars: BioMAP 3C HUVEC, uPAR biomarker ELISA; actives raise or lower the signal. In short, it runs like this: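 Human umbilical vein endothelial primary cells were exposed to test chemical for 24 h. Cell-surface uPAR was then quantified by ELISA, and responses were fitted bidirectionally against DMSO as negative control and baseline.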

Assay [8] in a line: BSK_3C_VCAM1: BioMAP Diversity Plus: 3C Assay for Vascular cell adhesion molecule 1 (VCAM1) Biomarker Activity (AID 2282999). The note with it: BioMAP 3C HUVEC, VCAM1 ELISA, cytokine-stimulated; actives raise or lower the signal. In short, it runs like this: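 HUVEC primary cells, 24 h compound exposure; VCAM-1 by ELISA; gain/loss of signal fitted bidirectionally vs DMSO baseline.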

Assay [9] is described as follows: BSK_4H_Eotaxin3: BioMAP Diversity Plus: 4H Assay for Eotaxin 3 Biomarker Activity (AID 2283000).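 As to outcome: CCL26 protein level quantified by ELISA in parallel with SRB cytotoxicity check.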 Particulars: primary human endothelial cells (HUVEC); actives raise or lower the signal. In short, it runs like this: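 Eotaxin-3 (CCL26) levels were measured by ELISA in HUVEC primary cultures 24 h post-dosing. Gain or loss of signal was fitted in both directions, with DMSO serving as baseline and negative control.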

The target in assay [10] is human Peroxisome Proliferator-activated Receptor delta (PPARd), PPARD (gene 5467) (UniProt Q03181). In words: ATG_PPARd_TRANS: Attagene TRANS-FACTORIAL HepG2 Assay for human Peroxisome Proliferator-activated Receptor delta (PPARd) (AID 2283002; active = hit-call score of the fitted dose curve at least 0.9, where 1 is the maximum). The gist of the method:
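Read-out: reporter mRNA induction, quantified by fluorescent RT-PCR products resolved by capillary electrophoresis. Human HepG2 liver cells carried transiently transfected Gal4-UAS reporter constructs with chimeric NR-Gal4 fusions. Cells were dosed for 24 h; DMSO served as baseline.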

Read-out in assay [11]: Intercellular Adhesion Molecule 1 (ICAM1), ICAM1 (gene 3383)
The assay can be described thus: BSK_3C_ICAM1: BioMAP Diversity Plus: 3C Assay for Intercellular Adhesion Molecule 1 (ICAM1) Biomarker Activity (AID 2283003). The note with it: primary human endothelial cells (HUVEC); actives raise or lower the signal. The gist of the method: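 ELISA readout of ICAM1 in human umbilical vein endothelial cells in the 3C system, taken 24 h post-dose. Gain or loss of signal versus DMSO was fitted in both directions, with SRB total-protein staining run in parallel.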

For assay [12], the target named is human Retinoic Acid Receptor beta (RARb), RARB (gene 5915) (UniProt P10826). The assay can be described thus: ATG_RARb_TRANS: Attagene TRANS-FACTORIAL HepG2 Assay for human Retinoic Acid Receptor beta (AID 2283004; active = hit-call score of the fitted dose curve at least 0.9, where 1 is the maximum). The gist of the method:
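HepG2 cells were transiently transfected with GAL4-UAS reporter units that report activity of exogenous chimeric NR-Gal4 proteins, then exposed to compound for 24 h. Reporter mRNA was quantified by RT-PCR with capillary electrophoresis fluorescence, as gain of signal over DMSO.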

Assay [13] in a line: BSK_3C_Proliferation: Cell Proliferation Assessment in the BioMAP Diversity Plus: 3C Assay (AID 2283006).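 As to AC50: potency may reflect either rise or fall in cell number versus DMSO.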 Particulars: primary human endothelial cells (HUVEC). In short, it runs like this: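 Proliferation as total protein: sulforhodamine B (0.1%) stain of TCA-fixed subconfluent human umbilical vein endothelial cells, absorbance 560 nm, 48 h after dosing. Activity fitted in both directions against DMSO baseline.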

In assay [14] the target is Peroxisome proliferator-activated receptor gamma (Homo sapiens) (UniProt P37231). In words: ATG_PPARg_TRANS: Attagene TRANS-FACTORIAL HepG2 Assay for human Peroxisome Proliferator-activated Receptor-gamma (PPARg) (AID 2283007; active = hit-call score of the fitted dose curve at least 0.9, where 1 is the maximum). In short, it runs like this: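 Chimeric NR-Gal4 transactivation is measured in transiently transfected HepG2 cells by reporter mRNA induction at 24 h. Detection uses RT-PCR with fluorescent labelling and capillary electrophoresis; DMSO defines baseline.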

Assay [15] addresses Nuclear receptor subfamily 1 group I member 2 (Homo sapiens) (UniProt O75469). The assay can be described thus: ATG_PXR_TRANS: Attagene TRANS-FACTORIAL HepG2 Assay for human Pregnane X Receptor (PXR) (AID 2283008; active = hit-call score of the fitted dose curve at least 0.9, where 1 is the maximum). In short, it runs like this:
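Transactivation by exogenous PXR–GAL4 fusion measured as reporter transcript induction after 24 h compound treatment of transfected human HepG2 cells. Read-out via RT-PCR and capillary electrophoresis of labelled fragments, fitted upward relative to DMSO.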

Assay [16] can be described thus: ATG_NRF2_ARE_CIS: Attagene CIS-FACTORIAL HepG2 Assay for human Nuclear Factor Erythroid 2 Related Factor 2 (NFR2) response to Antioxidant Response Elements (ARE) (AID 2282992). Particulars: HepG2 Attagene ARE/NRF2 reporter, transcription factor activity; actives raise or lower the signal. The gist of the method:
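Endogenous transcription factor activity read out as reporter transcript levels (RT-PCR plus capillary electrophoresis, fluorescence) in transiently transfected HepG2 cells. Measured at 24 h after dosing; gain or loss of signal fitted versus DMSO.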

Assay [17] concerns the target human Peroxisome Proliferator-activated Receptor alpha (PPARa), PPARA (gene 5465) (UniProt Q07869). The assay can be described thus: ATG_PPARa_TRANS: Attagene TRANS-FACTORIAL HepG2 Assay for human Peroxisome Proliferator-activated Receptor alpha (PPARa) (AID 2283001; active = hit-call score of the fitted dose curve at least 0.9, where 1 is the maximum). In short, it runs like this: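 HepG2, transient MRTU transfection, 24 h treatment. RT-PCR → FAM labelling → capillary electrophoresis. Fit vs DMSO, positive direction.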

Assay [18] addresses Retinoic acid receptor alpha (Homo sapiens) (UniProt P10276). In words: ATG_RARa_TRANS: Attagene TRANS-FACTORIAL HepG2 Assay for human Retinoic Acid Receptor alpha (RARa) (AID 2283005; active = hit-call score of the fitted dose curve at least 0.9, where 1 is the maximum). In short, it runs like this:
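HepG2 transiently transfected with multiplex GAL4-UAS reporter units including a human RARa–GAL4 chimera; 24 h compound exposure. Reporter mRNA quantified by RT-PCR, 6-FAM labeling and capillary electrophoresis; gain of signal versus DMSO.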

The target of assay [19] is human RAR-related Orphan Receptor beta (RORb), RORB (gene 6096) (UniProt Q92753). The assay can be described thus: ATG_RORb_TRANS: Attagene TRANS-FACTORIAL HepG2 Assay for human RAR-related Orphan Receptor beta (RORb) (AID 2283010; active = hit-call score of the fitted dose curve at least 0.9, where 1 is the maximum). In short, it runs like this: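 Read-out is reporter mRNA induction, quantified by RT-PCR with fluorescent capillary electrophoresis, 24 h post-dose in transiently transfected HepG2 expressing exogenous NR-Gal4 chimera. Activity fitted upward versus DMSO.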

Assay [20] has as its target human Retinoic Acid Receptor gamma (RARg), RARG (gene 5916) (UniProt P13631). In words: ATG_RARg_TRANS: Attagene TRANS-FACTORIAL HepG2 Assay for human Retinoic Acid Receptor gamma (RARg) (AID 2283009; active = hit-call score of the fitted dose curve at least 0.9, where 1 is the maximum). The gist of the method: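 Transactivation of exogenous RARg-Gal4 fusion measured as reporter transcript induction after 24 h in transfected HepG2 cells. RNA reverse-transcribed, amplified, fluorescently labeled and resolved by capillary electrophoresis; increase relative to DMSO.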

Records with an inconclusive call do not appear. Calls of active or inactive are those of the source. The calls were made as follows, unless noted: active = hit-call score of the fitted dose curve at least 0.9, where 1 is the maximum; inactive = score below 0.9.

Sequence of Myc proto-oncogene protein (Homo sapiens) (P01106 whole entry, looked up, the tested form may be a part): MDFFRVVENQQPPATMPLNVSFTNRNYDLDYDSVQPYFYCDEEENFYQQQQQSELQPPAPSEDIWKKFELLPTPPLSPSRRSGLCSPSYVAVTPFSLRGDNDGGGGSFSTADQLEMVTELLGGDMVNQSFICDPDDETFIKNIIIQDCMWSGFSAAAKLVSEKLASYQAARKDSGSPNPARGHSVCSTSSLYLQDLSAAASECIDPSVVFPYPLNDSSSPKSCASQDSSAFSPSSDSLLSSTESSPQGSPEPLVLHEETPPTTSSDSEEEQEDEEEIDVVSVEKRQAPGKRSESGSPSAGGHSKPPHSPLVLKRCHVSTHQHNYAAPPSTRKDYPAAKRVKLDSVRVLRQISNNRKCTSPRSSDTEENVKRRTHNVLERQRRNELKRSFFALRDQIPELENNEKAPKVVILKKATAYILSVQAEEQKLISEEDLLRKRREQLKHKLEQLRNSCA
Sequence of Peroxisome proliferator-activated receptor gamma (Homo sapiens) (P37231 whole entry, looked up, the tested form may be a part): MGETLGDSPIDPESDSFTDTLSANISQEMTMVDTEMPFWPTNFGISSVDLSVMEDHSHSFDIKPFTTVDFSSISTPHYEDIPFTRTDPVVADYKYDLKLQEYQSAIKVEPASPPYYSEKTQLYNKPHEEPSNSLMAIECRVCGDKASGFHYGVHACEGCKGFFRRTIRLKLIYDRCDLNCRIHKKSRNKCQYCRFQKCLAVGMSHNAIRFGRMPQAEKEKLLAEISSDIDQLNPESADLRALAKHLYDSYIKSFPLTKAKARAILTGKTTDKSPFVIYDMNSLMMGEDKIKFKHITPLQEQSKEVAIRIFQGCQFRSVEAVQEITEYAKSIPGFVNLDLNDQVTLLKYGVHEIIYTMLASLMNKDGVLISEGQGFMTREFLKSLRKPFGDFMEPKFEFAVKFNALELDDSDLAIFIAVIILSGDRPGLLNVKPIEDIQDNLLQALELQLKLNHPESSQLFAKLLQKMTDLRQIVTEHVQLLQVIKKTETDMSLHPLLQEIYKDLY
Sequence of human Peroxisome Proliferator-activated Receptor delta (PPARd), PPARD (gene 5467) (Q03181 whole entry, looked up, the tested form may be a part): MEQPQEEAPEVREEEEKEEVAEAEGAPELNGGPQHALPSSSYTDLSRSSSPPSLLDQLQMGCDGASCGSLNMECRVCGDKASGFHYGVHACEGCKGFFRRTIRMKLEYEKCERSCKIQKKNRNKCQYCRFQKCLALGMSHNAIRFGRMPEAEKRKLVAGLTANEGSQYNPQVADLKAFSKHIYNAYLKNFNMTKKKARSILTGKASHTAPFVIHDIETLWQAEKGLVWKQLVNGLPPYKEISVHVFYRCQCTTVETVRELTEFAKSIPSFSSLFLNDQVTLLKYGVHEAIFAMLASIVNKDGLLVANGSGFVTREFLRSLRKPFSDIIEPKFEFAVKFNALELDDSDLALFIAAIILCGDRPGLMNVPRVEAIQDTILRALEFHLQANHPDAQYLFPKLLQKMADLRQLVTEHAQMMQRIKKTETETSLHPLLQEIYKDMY
Sequence of Cellular tumor antigen p53 (Homo sapiens) (P04637 whole entry, looked up): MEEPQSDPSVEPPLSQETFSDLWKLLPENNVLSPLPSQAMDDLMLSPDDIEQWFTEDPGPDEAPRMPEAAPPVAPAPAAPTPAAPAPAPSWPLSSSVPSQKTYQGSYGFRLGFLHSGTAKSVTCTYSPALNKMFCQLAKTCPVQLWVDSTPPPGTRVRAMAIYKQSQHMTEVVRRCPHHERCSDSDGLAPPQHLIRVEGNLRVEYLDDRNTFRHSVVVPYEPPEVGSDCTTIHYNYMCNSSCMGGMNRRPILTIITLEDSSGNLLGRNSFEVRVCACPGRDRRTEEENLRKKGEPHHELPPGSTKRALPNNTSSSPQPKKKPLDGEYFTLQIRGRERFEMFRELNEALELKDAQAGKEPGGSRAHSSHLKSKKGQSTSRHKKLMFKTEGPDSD
Sequence of human Peroxisome Proliferator-activated Receptor alpha (PPARa), PPARA (gene 5465) (Q07869 whole entry, looked up): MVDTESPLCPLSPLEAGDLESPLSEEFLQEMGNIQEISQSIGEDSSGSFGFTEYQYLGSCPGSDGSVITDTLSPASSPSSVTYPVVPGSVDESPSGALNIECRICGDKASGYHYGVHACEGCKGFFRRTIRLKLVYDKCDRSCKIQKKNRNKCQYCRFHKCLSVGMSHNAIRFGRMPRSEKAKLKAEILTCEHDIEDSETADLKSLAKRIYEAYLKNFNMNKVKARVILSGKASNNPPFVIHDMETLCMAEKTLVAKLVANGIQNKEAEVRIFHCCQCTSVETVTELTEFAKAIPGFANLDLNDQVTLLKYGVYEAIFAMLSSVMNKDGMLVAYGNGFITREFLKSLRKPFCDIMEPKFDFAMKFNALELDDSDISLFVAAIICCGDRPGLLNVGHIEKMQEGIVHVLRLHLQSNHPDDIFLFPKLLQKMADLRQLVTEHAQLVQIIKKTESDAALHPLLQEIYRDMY
Sequence of Nuclear receptor subfamily 1 group I member 2 (Homo sapiens) (O75469 whole entry, looked up, the tested form may be a part): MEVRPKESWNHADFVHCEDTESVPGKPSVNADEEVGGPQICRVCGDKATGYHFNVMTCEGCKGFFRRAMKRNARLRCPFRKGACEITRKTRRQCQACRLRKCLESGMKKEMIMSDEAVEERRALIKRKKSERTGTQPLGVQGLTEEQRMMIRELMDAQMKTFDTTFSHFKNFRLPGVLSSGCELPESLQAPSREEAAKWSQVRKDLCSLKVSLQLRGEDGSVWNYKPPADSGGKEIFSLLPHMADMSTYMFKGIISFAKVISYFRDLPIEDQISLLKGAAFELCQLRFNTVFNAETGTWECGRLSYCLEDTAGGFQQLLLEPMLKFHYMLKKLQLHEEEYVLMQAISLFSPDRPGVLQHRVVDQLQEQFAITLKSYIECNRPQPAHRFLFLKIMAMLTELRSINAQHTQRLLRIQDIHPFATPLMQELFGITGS
Sequence of Retinoic acid receptor alpha (Homo sapiens) (P10276 whole entry, looked up, the tested form may be a part): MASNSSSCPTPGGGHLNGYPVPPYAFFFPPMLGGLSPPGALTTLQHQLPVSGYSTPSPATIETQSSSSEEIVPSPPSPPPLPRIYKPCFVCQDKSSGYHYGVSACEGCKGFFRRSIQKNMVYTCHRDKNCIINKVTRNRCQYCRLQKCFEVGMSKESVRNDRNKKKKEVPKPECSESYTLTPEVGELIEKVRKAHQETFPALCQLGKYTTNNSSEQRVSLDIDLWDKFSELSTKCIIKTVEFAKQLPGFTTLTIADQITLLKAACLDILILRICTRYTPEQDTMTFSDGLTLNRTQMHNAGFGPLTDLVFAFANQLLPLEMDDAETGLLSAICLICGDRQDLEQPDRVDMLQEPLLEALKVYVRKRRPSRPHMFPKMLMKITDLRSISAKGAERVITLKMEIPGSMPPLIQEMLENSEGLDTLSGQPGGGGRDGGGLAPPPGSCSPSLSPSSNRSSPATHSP
Sequence of human Retinoic Acid Receptor beta (RARb), RARB (gene 5915) (P10826 whole entry, looked up, the tested form may be a part): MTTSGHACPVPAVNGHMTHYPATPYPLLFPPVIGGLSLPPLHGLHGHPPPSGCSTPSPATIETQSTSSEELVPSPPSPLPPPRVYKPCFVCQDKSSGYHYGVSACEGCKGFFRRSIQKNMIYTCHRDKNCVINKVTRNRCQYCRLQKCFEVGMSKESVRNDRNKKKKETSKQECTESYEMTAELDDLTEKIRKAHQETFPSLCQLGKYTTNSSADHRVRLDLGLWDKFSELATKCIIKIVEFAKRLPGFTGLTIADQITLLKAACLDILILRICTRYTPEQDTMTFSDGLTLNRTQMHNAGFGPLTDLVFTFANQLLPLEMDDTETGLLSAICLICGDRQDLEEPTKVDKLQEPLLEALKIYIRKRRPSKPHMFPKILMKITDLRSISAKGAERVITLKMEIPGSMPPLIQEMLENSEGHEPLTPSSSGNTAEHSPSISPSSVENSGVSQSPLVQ
Sequence of human RAR-related Orphan Receptor beta (RORb), RORB (gene 6096) (Q92753 whole entry, looked up, the tested form may be a part): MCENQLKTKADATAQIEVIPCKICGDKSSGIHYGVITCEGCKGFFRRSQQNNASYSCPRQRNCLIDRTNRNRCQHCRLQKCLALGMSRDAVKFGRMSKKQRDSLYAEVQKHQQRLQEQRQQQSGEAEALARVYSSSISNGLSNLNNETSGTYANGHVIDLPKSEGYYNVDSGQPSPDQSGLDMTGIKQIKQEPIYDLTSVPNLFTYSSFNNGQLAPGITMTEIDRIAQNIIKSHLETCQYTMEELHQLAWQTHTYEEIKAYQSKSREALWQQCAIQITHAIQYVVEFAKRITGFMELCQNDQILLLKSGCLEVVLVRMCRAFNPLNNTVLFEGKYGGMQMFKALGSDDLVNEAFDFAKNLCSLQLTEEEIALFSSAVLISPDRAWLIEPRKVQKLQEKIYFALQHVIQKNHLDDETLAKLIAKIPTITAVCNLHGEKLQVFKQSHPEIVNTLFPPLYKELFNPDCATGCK
Sequence of human Retinoic Acid Receptor gamma (RARg), RARG (gene 5916) (P13631 whole entry, looked up, the tested form may be a part): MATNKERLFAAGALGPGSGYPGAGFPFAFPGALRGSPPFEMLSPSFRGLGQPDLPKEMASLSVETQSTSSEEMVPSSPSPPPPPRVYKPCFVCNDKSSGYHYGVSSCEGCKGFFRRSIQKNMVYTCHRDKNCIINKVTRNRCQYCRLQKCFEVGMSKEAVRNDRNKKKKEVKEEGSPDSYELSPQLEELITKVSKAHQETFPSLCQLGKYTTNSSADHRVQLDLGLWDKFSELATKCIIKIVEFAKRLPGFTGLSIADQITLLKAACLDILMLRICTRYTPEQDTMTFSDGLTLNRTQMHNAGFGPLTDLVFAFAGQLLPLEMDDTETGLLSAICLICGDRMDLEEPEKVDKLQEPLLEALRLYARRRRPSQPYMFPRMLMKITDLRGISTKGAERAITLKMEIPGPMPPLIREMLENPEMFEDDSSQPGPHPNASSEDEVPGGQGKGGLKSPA

Regarding `CC(C)(COCC1CO1)COCC1CO1` (stereo not drawn), the call in assay [1], in assay [2], in assay [3], in assay [4], in assay [5] and in [7] was inactive. Besides, the outcome in assay [8], in assay [9], in assay [10], in [11], in [12] and in assay [14] was inactive. Also, the outcome in assay [15] was inactive. Also, the values for the AC50 in [6] and in assay [13] were 3.97 µM (active) and 20 µM (active), respectively.

For `Brc1ccc(Br)cc1`, the molecule was classed as inactive in assay [1], in [2], in assay [16], in [4], in [5] and in assay [17]. The outcome in [10], in assay [18], in assay [14] and in assay [19] was inactive.

In the case of `O=NN1CCOCC1`, the molecule was classed as inactive in assay [1], in assay [2], in [16], in [4], in [5] and in assay [17]. In addition, the molecule was called inactive in assay [10] and in [14].

Turning to `CCOC(=O)CCN(SN(C)C(=O)Oc1cccc2c1OC(C)(C)C2)C(C)C`, the call in assay [1], in assay [2], in assay [4], in [5], in assay [17] and in assay [10] was inactive. Besides, the outcome in assay [11] was inactive. Besides, the AC50 in assay [16] is 26.2 µM (active); in assay [6], 31.1 µM (active); in assay [7], 32.5 µM (active); in assay [8], 20 µM (active); in assay [9], 28.8 µM (active); in [13] it was 23.3 µM (active). The AC50 in assay [14] is 0.713 µM (active).

For `OC(Cc1ccccc1Cl)(Cn1cncn1)C1(Cl)CC1` (stereo not drawn), the outcome in assay [1], in [2], in [3], in assay [4], in assay [6] and in [8] was inactive. For the same molecule, the outcome in assay [9], in [10], in [11], in [18], in [13] and in assay [14] was inactive. Besides, in assay [20], the molecule was classed as inactive. In addition, the results for the AC50 in [5], in [7] and in assay [15] were 30 µM (active), 16.5 µM (active) and 7.37 µM (active), respectively.
